# Measurements: PubChem BioAssay (NCATS)
# Values without a mark were called inactive. Inconclusive results are not listed. Where a call stands in place of a potency, no number is given. Calls of active or inactive are those of the source. Unless noted, calls come from the whole dose curve; as a rule, active = well fitted curve in the direction sought with a large enough effect; inconclusive = small, poorly fitted or top-dose-only effect, or another doubt; inactive = no such curve, though single readings can be large; an effect the other way counts as inactive or inconclusive.
# Assays:
# [1] = Cell Viability - Jurkat (AID 426;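 active = dose-dependent loss of cell ATP signal giving a full or clear fitted curve, ranked by lower potency value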; note: potency is the fitted concentration of half-maximal effect); details: qHTS
# Procedure, shortened: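 Jurkat (clone E6-1, human T-cell leukemia) cells, 5000/well in complete medium, were exposed to compound for 40 hr at 37 °C. Viability was read as intracellular ATP by CellTiter-Glo luminescence; AC50 came from Hill fits of concentration-response data.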
# [2] = Cell Viability - Hek293 (AID 427;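 active = compounds whose dose-response curve shows a full or clear partial loss of cell viability, called from curve shape rather than a numeric limit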;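 note: potency is the fitted concentration of half-maximal effect; cells exposed to compound for 40 hours at 37 °C before reading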); details: qHTS
# Procedure, shortened: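 qHTS, human embryonic kidney (adenovirus-transformed) cells; 40 hr cpd, 37 °C; CellTiter-Glo ATP luminescence. Norm: DMSO = 0, 100 uM tamoxifen = 100% inhibition. Hill-fit AC50.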
# [3] = Cell Viability - NIH 3T3 (AID 541); details: NIH 3T3 cell viability, qHTS; activity change, negative = cytotoxicity: at 92.2 µM (top of the series); note: nearly all actives have a fitted effect of over 25% in size; note: potency is the fitted concentration of half-maximal effect
# Procedure, shortened: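 NIH 3T3 mouse embryo fibroblasts (1000 cells/well) were plated in complete medium and treated with compound for 40 hr at 37 °C. Viability was read as intracellular ATP by CellTiter-Glo luminescence; AC50 values came from Hill-equation fits of concentration-response data.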
# [4] = Cell Viability - H-4-II-E (AID 543); details: H-4-II-E rat hepatoma viability; series mostly up to 92.2 µM; note: nearly all actives have a fitted effect of over 35% in size; note: potency is the fitted concentration of half-maximal effect
# Procedure, shortened: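 Rat hepatoma H-4-II-E cells (1500/well) were plated, incubated 5 hr at 37 °C, then exposed to compounds for 40 hr at 37 °C. Cellular ATP was read by CellTiter-Glo luminescence; AC50 came from Hill-equation fits of concentration-response data.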
# [5] = Cellular Toxicity (caspase-3) SHSY5Y (AID 657); details: SH-SY5Y caspase-3 activation; series mostly up to 91.7 µM
# Procedure, shortened: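 Luminescent caspase-3/7 readout (aminoluciferin release) in SH-SY5Y cells after 16 h compound exposure in complete medium. Activity scaled between DMSO basal and 10 uM staurosporine as 100%; concentration-response fitted to Hill equation for AC50.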
# [6] = Cellular Toxicity (caspase-3) BJ (AID 658); details: BJ fibroblasts, luminescence; Potency: caspase-3 activation; series mostly up to 91.7 µM
# Procedure, shortened: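 Readout: Caspase-Glo 3/7 luminescence increase in BJ cells after 16 hr treatment at 37 °C. Staurosporine and tamoxifen served as positive controls; AC50 values came from Hill modelling of data normalized to DMSO and 10 uM staurosporine.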
# [7] = Cellular Toxicity (caspase-3) MRC-5 (AID 659); details: MRC-5 cells, luminescence, normalized: DMSO 0%, 10 µM staurosporine 100%; series mostly up to 91.7 µM
# Procedure, shortened: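 Concentration-dependent caspase 3/7 activation is measured in human normal lung fibroblasts (MRC-5) following 16-hour treatment. AC50 values come from standard Hill-equation modeling of luminescence normalized to DMSO and 10 uM staurosporine.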
# [8] = Cellular Toxicity (caspase-3) SK-N-SH (AID 661); details: SK-N-SH caspase-3 activation, qHTS; caspase-3 activation: at 91.7 µM (top of the series), DMSO as zero, staurosporine as full
# Procedure, shortened: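 SK-N-SH human neuroblastoma cells (1500/well) were treated with compounds for 16 hr at 37 °C in complete medium; caspase 3/7 activity was read by Caspase-Glo luminescence. AC50 came from Hill fits of data normalized to DMSO and 10 uM staurosporine.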
# [9] = Cellular Toxicity (caspase-3) Hek293 (AID 664); details: HEK293 caspase-3 activation, DMSO = 0%, 100 µM tamoxifen = 100%; at 92.2 µM (top of the series);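 note: cells exposed to compound for 16 h at 37 °C before readout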
# Procedure, shortened: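 HEK293 cells were exposed to compounds in complete medium for 16 hr at 37 °C, then caspase-3/7 activity was read by Caspase-Glo 3/7 luminescence after 20 min at room temperature. Data normalized to DMSO and 100 uM tamoxifen; AC50 from Hill fits.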
# [10] = MultiTox-Fluor Cytotoxicity Assay - LYMP1-001 - Dead Cells (AID 946); details: LYMP1-001 lymphoblastoid cells, dead-cell protease fluorescence; series mostly up to 92.2 µM; note: potency is the fitted concentration of half-maximal effect
# Procedure, shortened: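 Seed 2500 LYMP1-001 cells/well, incubate 5 hr at 37 C; add compound, 16 hr at 37 C; add MultiTox-Fluor reagent, 60 min RT; read dead-cell fluorescence Ex/Em=485/520. Normalize to DMSO and 15 uM tetraoctylammonium bromide.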
# [11] = MultiTox-Fluor Cytotoxicity Assay - LYMP1-003 - Live Cells (AID 962); details: LYMP1-003 lymphoblastoid cells, MultiTox-Fluor live-cell protease fluorescence; series mostly up to 92.2 µM; note: potency is the fitted concentration of half-maximal effect
# Procedure, shortened: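 LYMP1-003 human lymphoblastoid cells (2500/well) in complete medium were preincubated 5 hr at 37 C, then exposed to compounds for 16 hr at 37 C. Live-cell protease cleavage of GF-AFC read by fluorescence (Ex/Em 405/510); AC50 from Hill fits.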
# [12] = Cell Viability - LYMP1-003 - Assay at 24 hr (AID 963); details: LYMP1-003 lymphoblastoid cell viability; series mostly up to 92.2 µM; note: potency is the fitted concentration of half-maximal effect
# Procedure, shortened: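 Human lymphoblastoid LYMP1-003 cells (2500/well) were rested 5 hr at 37 C, then exposed to compounds in complete medium for 24 hr at 37 C. Cellular ATP was quantified by CellTiter-Glo luminescence, and AC50 values came from Hill fits of concentration-response data.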
# [13] = Cell Viability - LYMP2-003 (AID 965); details: LYMP2-003 lymphoblastoid cell viability; series mostly up to 92.2 µM;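 note: cells exposed to compounds for 24 h before reading; nearly all actives have a fitted effect of over 50% in size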; note: potency is the fitted concentration of half-maximal effect
# Procedure, shortened: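 CellTiter-Glo luminescence (cellular ATP) after 24 h compound exposure at 37 C in complete medium; 2500 cells/well, 5 h settling beforehand. Concentration-response fitted to standard Hill equation for AC50. Tetraoctylammonium bromide served as positive control.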
# [14] = Cell Viability - LYMP2-009 (AID 968); details: LYMP2-009 lymphoblastoid cell viability; series mostly up to 92.2 µM; note: nearly all actives have a fitted effect of over 55% in size; note: potency is the fitted concentration of half-maximal effect
# [15] = Cell Viability - LYMP2-021 (AID 974); details: LYMP2-021 lymphoblastoid cells viability; series mostly up to 92.2 µM;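 note: compound exposure lasts 24 hours at 37 °C; nearly all actives have a fitted effect of over 55% in size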; note: potency is the fitted concentration of half-maximal effect
# Procedure, shortened: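 Human lymphoblastoid cells (2500/well) were preincubated 5 hr at 37 C, then exposed to compounds for 24 hr at 37 C in complete medium. Intracellular ATP was read by CellTiter-Glo luminescence; AC50 came from Hill-equation fits of concentration-response data.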
# [16] = Cell Viability - LYMP2-007 (AID 979); details: LYMP2-007 lymphoblastoid cell viability; series mostly up to 92.2 µM;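 note: cells exposed to compound for 24 h before reading; nearly all actives have a fitted effect of over 60% in size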; note: potency is the fitted concentration of half-maximal effect
# Procedure, shortened: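 Human lymphoblastoid cells (2500/well) were plated in complete medium, incubated 5 hr at 37 C, then exposed to compounds for 24 hr at 37 C. Intracellular ATP was read by CellTiter-Glo luminescence after 30 min at room temperature; AC50 from Hill fits.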
# [17] = Cell Viability - LYMP1-002 - Assay at 24 hr (AID 993); details: LYMP1-002 lymphoblastoid cells viability; series mostly up to 92.2 µM; note: potency is the fitted concentration of half-maximal effect
# Procedure, shortened: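 Human lymphoblastoid LYMP1-002 cells, 2500/well in complete medium, were treated with compounds for 24 h at 37 C; intracellular ATP was read by CellTiter-Glo luminescence. AC50 values came from Hill-equation fits of qHTS concentration-response data.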
# [18] = Cellular Toxicity (caspase-3) Jurkat (AID 655); details: Jurkat caspase-3 activation, luminescence; caspase-3 activation: at 92.2 µM (top of the series), DMSO = 0%, tamoxifen = 100%;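 note: cells exposed to compound for 16 h at 37 °C before reading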; note: potency is the fitted concentration of half-maximal effect
# Procedure, shortened: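 Luminescent caspase-3/7 readout (aminoluciferin substrate cleavage) in human T-cell leukemia Jurkat cells after 16 hr compound exposure. Concentration-response normalized to DMSO and 100 uM tamoxifen; AC50 by standard Hill equation.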
# [19] = Cellular Toxicity (caspase-3) NIH 3T3 (AID 666); details: NIH 3T3 caspase-3 activation, apoptosis/toxicity; series mostly up to 92.2 µM;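 note: caspase signal read after 16 h compound exposure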
# Procedure, shortened: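 Mouse NIH 3T3 fibroblasts (1000 cells/well) were treated with compound for 16 hr at 37°C in complete medium; caspase-3/7 activity was read by Caspase-Glo luminescence. Normalized to DMSO and 100 uM tamoxifen; AC50 from Hill fits.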
# [20] = Cell Viability - LYMP1-002 - Assay at 16 hr (AID 948); details: LYMP1-002 lymphoblastoid cell viability; series mostly up to 92.2 µM
# Procedure, shortened: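 LYMP1-002 human lymphoblastoid cells, 2500/well; 5 hr 37 C; cpd 16 hr 37 C; CellTiter-Glo 30 min RT; luminescence (ATP). Concentration-response, Hill-fit AC50. Pos ctrl tetraoctylammonium bromide.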
compound,measurement,setting,value
CNc1ccc(O)cc1,Potency,[1],2.14 µM (active)
same,Potency,[2],40.8 µM (active)
same,Potency,[3],25.1 µM (active)
same,Potency,[4],20 µM (active)
same,Potency,[5],inactive
same,Potency,[6],inactive
same,outcome,[7],inactive
same,caspase-3 activation,[8],-7.58%
same,caspase-3 activation,[9],-11.1%
same,Potency,[10],25.1 µM (active)
same,Potency,[11],31.6 µM (active)
same,Potency,[12],25.1 µM (active)
same,Potency,[13],5.01 µM (active)
same,Potency,[14],6.31 µM (active)
same,Potency,[15],3.98 µM (active)
same,Potency,[16],6.31 µM (active)
same,Potency,[17],15.8 µM (active)
O=C=Nc1ccc(Cc2ccc(N=C=O)cc2)cc1,Potency,[1],> 92 µM
same,Potency,[2],> 92 µM
same,Potency,[3],inactive
same,Potency,[4],inactive
same,Potency,[18],inactive
same,Potency,[5],inactive
same,Potency,[6],inactive
same,outcome,[7],inactive
same,caspase-3 activation,[8],0.0206%
same,caspase-3 activation,[9],-1.82%
same,Potency,[19],inactive
same,Potency,[10],inactive
same,Potency,[20],inactive
same,Potency,[11],inactive
same,Potency,[12],inactive
same,Potency,[13],inactive
same,Potency,[14],inactive
same,Potency,[15],inactive
same,Potency,[16],inactive
same,Potency,[17],inactive
CC/C(=C(\c1ccccc1)c1ccc(OCCN(C)C)cc1)c1ccc(O)cc1,Potency,[1],40.8 µM (active)
same,"activity change, negative = cytotoxicity",[3],-141% (active)
same,Potency,[4],39.8 µM (active)
same,Potency,[18],31.6 µM (active)
same,Potency,[5],inactive
same,Potency,[19],inactive
same,Potency,[20],inactive
C/C=C1\C(=O)C[C@H]2[C@@H]3CCC4=CC(=O)CC[C@]4(C)[C@H]3CC[C@]12C,"activity change, negative = cytotoxicity",[3],-149% (active)
same,Potency,[4],39.8 µM (active)
same,Potency,[18],inactive
same,Potency,[5],inactive
same,Potency,[6],inactive
same,caspase-3 activation,[8],1.31%
same,Potency,[19],inactive
same,Potency,[10],50.1 µM (active)
same,Potency,[20],inactive
same,Potency,[11],inactive
same,Potency,[12],inactive
same,Potency,[13],inactive
same,Potency,[14],inactive
same,Potency,[15],inactive
same,Potency,[16],inactive
same,Potency,[17],inactive
O=C(OCC(COC(=O)c1ccccc1)(COC(=O)c1ccccc1)COC(=O)c1ccccc1)c1ccccc1,Potency,[1],> 92 µM
same,Potency,[2],> 92 µM
same,Potency,[3],inactive
same,Potency,[4],inactive
same,Potency,[18],inactive
same,Potency,[5],inactive
same,Potency,[6],inactive
same,outcome,[7],inactive
same,caspase-3 activation,[8],-0.121%
same,caspase-3 activation,[9],2.36%
same,Potency,[19],inactive
same,Potency,[10],inactive
same,Potency,[20],inactive
same,Potency,[11],inactive
same,Potency,[12],inactive
same,Potency,[13],inactive
same,Potency,[14],inactive
same,Potency,[15],inactive
same,Potency,[16],inactive
same,Potency,[17],inactive
c1ccc2c(c1)ccc1cc3c(ccc4ccccc43)cc12,Potency,[1],> 92 µM
same,Potency,[2],> 92 µM
same,Potency,[3],inactive
same,Potency,[4],inactive
same,Potency,[18],inactive
same,Potency,[5],inactive
same,Potency,[6],inactive
same,outcome,[7],inactive
same,caspase-3 activation,[8],-0.556%
same,caspase-3 activation,[9],-3.42%
same,Potency,[19],inactive
same,Potency,[10],inactive
same,Potency,[20],inactive
same,Potency,[11],inactive
same,Potency,[12],inactive
same,Potency,[13],inactive
same,Potency,[14],inactive
same,Potency,[15],inactive
same,Potency,[16],inactive
same,Potency,[17],inactive
CN(C)c1ccc(C2(c3ccc(N(C)C)cc3)OC(=O)c3cc(N(C)C)ccc32)cc1,Potency,[1],> 92 µM
same,Potency,[2],> 92 µM
same,Potency,[4],inactive
same,Potency,[18],inactive
same,Potency,[5],inactive
same,Potency,[6],inactive
same,outcome,[7],inactive
same,caspase-3 activation,[8],-0.0609%
same,caspase-3 activation,[9],-1.05%
same,Potency,[19],inactive
same,Potency,[10],inactive
same,Potency,[20],inactive
same,Potency,[11],inactive
same,Potency,[12],inactive
same,Potency,[13],inactive
same,Potency,[14],inactive
same,Potency,[15],inactive
same,Potency,[16],inactive
same,Potency,[17],inactive
